Results reported in ChEMBL document CHEMBL1201862, “PubChem BioAssay data set” (2004).
Out of some 300,000 compounds screened, about 3,700 (1.2%) were called active. Another 20% or so got no clear call; they are omitted. This is one part of a sample in which actives are shown more often than they occur. The rule behind the calls is not given here.

system: HEK293; experiment: qHTS for Inhibitors of binding or entry into cells for Lassa Virus. [Related pubchem assays (depositor defined):AID463114, AID540249]; type: functional, Homo sapiens; settings: read-out: Potency

SMILES | AC50
C[C@@H]1O[C@@H](O[C@H]2C[C@@H](O)[C@]3(CO)[C@H]4[C@H](O)C[C@]5(C)[C@@H]([C@@H]6COC(=O)C6)CC[C@]5(O)[C@@H]4CC[C@]3(O)C2)[C@H](O)[C@H](O)[C@H]1O [DIHYDROOUABAIN] | 1580 nM (active)
